Data taken from PubChem BioAssay AID1159580 (chemical genetic matrix, 2015).
Several values for one entry are separate records, joined by “and”; a condition that tells them apart may be missing. Equal values may be shown once. Among all 5,500 compounds or so, about 2,000 (36%) were called active. About 18% were inconclusive and are not listed. Rule as the data show it: active = normalized growth mostly below about 0.91 (no sharp cut-off); inconclusive = no clear call, values can overlap the other calls; inactive = mostly above about 0.92. The list shows a part of the results.

Assay: chemical genetic growth profiling, strain panel (AID 1159580);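 also: tested at 20 µM; growth read once vehicle control cultures reached saturation at 30 °C; 1 = growth at the plate median or of vehicle wells; lower values mean less growth of the strain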
Conditions: S. cerevisiae deletion strains, growth OD

Measured: normalized growth

NC(N)=NCCN1CCCCCCC1
active: locus YLR262C, strain YPT6 (second series), stronger effect = lower value 1.25 [resistant] | locus YNL209W, strain ssb2, stronger effect = lower value 0.87
inactive: locus YAL013W, strain DEP1, stronger effect = lower value 1 | locus YAL021C, strain ccr4, stronger effect = lower value 1.02 | locus YAL026C, strain drs2, stronger effect = lower value 1.02 | locus YAL030W, strain snc1, stronger effect = lower value 1.03 | locus YBL061C, strain skt5, stronger effect = lower value 1.03 | locus YBR009C, strain hhf1, stronger effect = lower value 1.03 | locus YBR021W, strain FUR4, stronger effect = lower value 1.01 | locus YBR023C, strain chs3, stronger effect = lower value 1.03 | locus YBR171W, strain sec66, stronger effect = lower value 1.06 | locus YBR229C, strain ROT2, stronger effect = lower value 1 | locus YBR231C, strain swc5, stronger effect = lower value 0.999 | locus YBR279W, strain paf1, stronger effect = lower value 1.02 | locus YCL011C, strain gbp2, stronger effect = lower value 1.04 | locus YCL016C, strain dcc1, stronger effect = lower value 1.02 | locus YCL029C, strain bik1, stronger effect = lower value 1.01 | locus YCL061C, strain MRC1, stronger effect = lower value 1.03 | locus YCL069W, strain vba3, stronger effect = lower value 1.03 | locus YCR088W, strain abp1, stronger effect = lower value 1.03 | locus YDL005C, strain med2, stronger effect = lower value 1.04 | locus YDL035C, strain GPR1, stronger effect = lower value 1.01 | locus YDL040C, strain nat1, stronger effect = lower value 1.02 | locus YDL074C, strain BRE1, stronger effect = lower value 1.01 | locus YDL101C, strain DUN1, stronger effect = lower value 1 | locus YDL185W, strain tfp1, stronger effect = lower value 1.01 | locus YDL192W, strain arf1, stronger effect = lower value 1.03 | locus YDR001C, strain nth1, stronger effect = lower value 1.02 | locus YDR069C, strain doa4, stronger effect = lower value 1.02 | locus YDR101C, strain arx1, stronger effect = lower value 1.01 | locus YDR137W, strain rgp1, stronger effect = lower value 1.04 | locus YDR159W, strain sac3, stronger effect = lower value 1.05 | locus YDR162C, strain NBP2, stronger effect = lower value 1 | locus YDR195W, strain ref2 1.01 | locus YDR297W, strain sur2, stronger effect = lower value 1.03 | locus YDR318W, strain mcm21, stronger effect = lower value 1.02 | locus YDR334W, strain swr1, stronger effect = lower value 1.03 | locus YDR335W, strain msn5, stronger effect = lower value 1.03 | locus YDR388W, stronger effect = lower value 1.02 | locus YDR392W, strain spt3, stronger effect = lower value 0.986 | locus YDR502C, strain sam2, stronger effect = lower value 1.01 | locus YEL003W, strain gim4, stronger effect = lower value 1.02 | locus YEL037C, strain rad23, stronger effect = lower value 1.03 | locus YEL061C, strain CIN8 (second series), stronger effect = lower value 1.02 | locus YEL061C, strain CIN8, stronger effect = lower value 1.01 | locus YER015W, strain faa2, stronger effect = lower value 1.03 | locus YER016W, strain bim1, stronger effect = lower value 1.02 | locus YER110C, stronger effect = lower value 1.03 | locus YER111C, strain swi4, stronger effect = lower value 1.03 | locus YER155C, strain BEM2 (second series), stronger effect = lower value 1 | locus YER155C, strain BEM2, stronger effect = lower value 0.998 | locus YER167W, strain BCK2, stronger effect = lower value 1 | locus YFR010W, strain ubp6, stronger effect = lower value 1.03 | locus YGL078C, strain dbp3, stronger effect = lower value 1.04 | locus YGL086W, strain mad1, stronger effect = lower value 1 | locus YGL167C, strain pmr1, stronger effect = lower value 1.05 | locus YGL173C, strain kem1, stronger effect = lower value 1.03 | locus YGL227W, strain vid30, stronger effect = lower value 1.03 | locus YGL240W, strain doc1, stronger effect = lower value 1.02 | locus YGL248W, strain PDE1, stronger effect = lower value 1.01 | locus YGL253W, strain hxk2, stronger effect = lower value 1.02 | locus YGR078C, strain PAC10, stronger effect = lower value 1 | locus YGR135W, strain pre9, stronger effect = lower value 1.02 | locus YGR252W, strain gcn5, stronger effect = lower value 0.994 | locus YHR013C, strain ard1, stronger effect = lower value 1.05 | locus YHR027C, strain rpn1, stronger effect = lower value 1.03 | locus YHR030C, strain SLT2, stronger effect = lower value 1.01 and 0.977 | locus YHR079C, strain IRE1 (second series), stronger effect = lower value 1.02 | locus YHR079C, strain IRE1, stronger effect = lower value 0.983 | locus YHR094C, strain hxt1, stronger effect = lower value 1.02 | locus YHR129C, strain ARP1, stronger effect = lower value 1 | locus YHR142W, strain chs7, stronger effect = lower value 1.05 | locus YHR200W, strain rpn10, stronger effect = lower value 1.03 | locus YIL066C, strain RNR3, stronger effect = lower value 1.01 | locus YIL073C, strain SPO22, stronger effect = lower value 1.04 | locus YIL125W, strain kgd1, stronger effect = lower value 1.02 | locus YIR030C, strain dcg1, stronger effect = lower value 1.02 | locus YJL092W, strain hpr5, stronger effect = lower value 1.03 | locus YJL095W, strain BCK1 (second series), stronger effect = lower value 1.02 | locus YJL095W, strain BCK1, stronger effect = lower value 1.01 and 0.982 | locus YJL115W, strain asf1, stronger effect = lower value 1.03 | locus YJL129C, strain trk1, stronger effect = lower value 1.06 | locus YJL134W, strain LCB3, stronger effect = lower value 1 | locus YJL154C, strain vps35, stronger effect = lower value 1.01 | locus YJL164C, strain tpk1, stronger effect = lower value 1.04 | locus YJL166W, strain qcr8, stronger effect = lower value 1.04 | locus YJL168C, strain set2, stronger effect = lower value 1.03 | locus YJL187C, strain SWE1 (second series), stronger effect = lower value 1.01 | locus YJL187C, strain SWE1, stronger effect = lower value 1.04 | locus YJR043C, strain POL32, stronger effect = lower value 1 | locus YJR066W, strain TOR1, stronger effect = lower value 0.932 | locus YKL009W, strain mrt4, stronger effect = lower value 1.02 | locus YKL068W, stronger effect = lower value 1.01 | locus YKL085W, strain MDH1 (second series), stronger effect = lower value 1.01 | locus YKL085W, strain MDH1, stronger effect = lower value 1.01 | locus YKL160W, strain elf1, stronger effect = lower value 1.04 | locus YKR001C, strain vps1, stronger effect = lower value 1.03 | locus YKR026C, strain gcn3, stronger effect = lower value 1.03 | locus YKR091W, strain srl3, stronger effect = lower value 1.02 | locus YLL001W, strain dnm1, stronger effect = lower value 1.02 | locus YLL026W, stronger effect = lower value 1.03 | locus YLL041C, strain sdh2, stronger effect = lower value 1.02 | locus YLR027C, strain aat2, stronger effect = lower value 1.02 | locus YLR039C, strain RIC1, stronger effect = lower value 1 | locus YLR058C, strain SHM2, stronger effect = lower value 1.01 | locus YLR102C, strain apc9, stronger effect = lower value 1.02 | locus YLR113W, strain HOG1, stronger effect = lower value 0.985 | locus YLR221C, strain rsa3, stronger effect = lower value 1.05 | locus YLR258W, strain gsy2, stronger effect = lower value 1.03 | locus YLR262C, strain YPT6, stronger effect = lower value 1.03 | locus YLR268W, strain sec22, stronger effect = lower value 1.02 | locus YLR320W, strain mms22, stronger effect = lower value 1.05 | locus YLR330W, strain CHS5, stronger effect = lower value 1.01 | locus YLR342W, strain FKS1 (second series), stronger effect = lower value 1.02 | locus YLR342W, strain FKS1, stronger effect = lower value 1.06 | locus YLR357W, strain rsc2, stronger effect = lower value 1.03 | locus YLR370C, strain arc18, stronger effect = lower value 1.03 | locus YLR371W, strain rom2, stronger effect = lower value 1.02 | locus YLR384C, strain iki3, stronger effect = lower value 1.03 | locus YLR418C, strain cdc73, stronger effect = lower value 1.03 | locus YML016C, strain PPZ1, stronger effect = lower value 1.01 | locus YML032C, strain rad52, stronger effect = lower value 1.02 | locus YML120C, strain ndi1, stronger effect = lower value 1.04 | locus YML124C, strain tub3, stronger effect = lower value 1.03 | locus YMR058W, strain fet3, stronger effect = lower value 1.02 | locus YMR078C, strain ctf18, stronger effect = lower value 1.02 | locus YMR125W, strain sto1, stronger effect = lower value 1.03 | locus YMR129W, stronger effect = lower value 1.02 | locus YMR205C, strain PFK2, stronger effect = lower value 1.05 | locus YMR223W, strain ubp8, stronger effect = lower value 1.02 | locus YMR231W, strain pep5, stronger effect = lower value 1.04 | locus YMR307W, strain GAS1, stronger effect = lower value 0.992 | locus YNL067W, strain RPL9B, stronger effect = lower value 1 | locus YNL071W, strain lat1, stronger effect = lower value 1.03 | locus YNL128W, strain TEP1, stronger effect = lower value 1.02 | locus YNL183C, strain NPR1, stronger effect = lower value 0.959 | locus YNL233W, strain BNI4, stronger effect = lower value 1.01 | locus YNL248C, strain rpa49, stronger effect = lower value 1.04 | locus YNL250W, strain rad50, stronger effect = lower value 1.01 | locus YNL271C, strain bni1, stronger effect = lower value 1.02 | locus YNL298W, strain CLA4, stronger effect = lower value 1.03 | locus YNL307C, strain MCK1, stronger effect = lower value 1.02 | locus YNL322C, strain KRE1 (second series), stronger effect = lower value 1.05 | locus YNL322C, strain KRE1, stronger effect = lower value 1 | locus YNR049C, strain mso1, stronger effect = lower value 1.03 | locus YNR052C, strain pop2, stronger effect = lower value 1.01 | locus YOL012C, strain htz1 0.825 | locus YOL147C, strain pex11, stronger effect = lower value 1.02 | locus YOR001W, strain rrp6, stronger effect = lower value 0.997 | locus YOR061W, strain CKA2, stronger effect = lower value 1.01 | locus YOR069W, strain VPS5, stronger effect = lower value 1 | locus YOR070C, strain gyp1, stronger effect = lower value 1.05 | locus YOR080W, strain dia2, stronger effect = lower value 1.03 | locus YOR083W, strain WHI5, stronger effect = lower value 1.03 | locus YOR106W, strain vam3, stronger effect = lower value 1.05 | locus YOR136W, strain idh2, stronger effect = lower value 1.02 | locus YOR144C, strain elg1, stronger effect = lower value 1.02 | locus YOR184W, strain ser1, stronger effect = lower value 1.03 | locus YOR231W, strain MKK1, stronger effect = lower value 0.993 | locus YOR265W, strain rbl2, stronger effect = lower value 1.05 | locus YOR270C, strain vph1, stronger effect = lower value 1.07 | locus YOR290C, strain snf2, stronger effect = lower value 0.981 | locus YOR316C, strain cot1, stronger effect = lower value 1.02 | locus YPL051W, strain arl3, stronger effect = lower value 1.02 | locus YPL055C, strain LGE1, stronger effect = lower value 1.01 | locus YPL078C, strain atp4, stronger effect = lower value 1.03 | locus YPL106C, strain sse1, stronger effect = lower value 1.02 | locus YPL240C, strain hsp82, stronger effect = lower value 1.04 | locus YPL256C, strain CLN2, stronger effect = lower value 0.977 | locus YPR119W, strain clb2, stronger effect = lower value 1.03 | locus YPR141C, strain kar3, stronger effect = lower value 1.02 | locus YPR163C, strain tif3, stronger effect = lower value 1.03 | locus YPR167C, strain met16, stronger effect = lower value 1.02 | strain wtn01, stronger effect = lower value 1.03
